# Measurements as given in the supplement of paper PMC10811239.
# Test system: LEGO organoid PTCC (PTEN-/-; TP53-/-; CDKN2A-/-; CDKN2B-/-)
# Assay: bioluminescence (viable cell) signal fold change after vs before treatment, normalised to DMSO (ratio); higher = more tumour cell growth / less inhibition
# Settings: 10 µM; treatment time 6 days
# Protocol: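 Luc2-labelled iPSC-derived glioblastoma-like organoids (LEGOs, genotypes PT = PTEN-/-;TP53-/-, PTCC = plus CDKN2A/B-/-, PTN = plus NF1-/-) were treated with 10 uM drug for 6 days (applied every other day) at 37 C. Bioluminescence imaging was done before treatment and 2 days after the last dose. BLI signals were normalised to the DMSO control on the same day and then to the pre-treatment signal (N=3).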
row,Compound,bioluminescence
1,Cc1n[nH]cc1-c1cc2[nH]c([C@@H]3CC4CCN3CC4)nc(=O)c2s1 [Simurosertib],1.46
2,CCN(C)C(=O)Oc1cccc([C@H](C)N(C)C)c1 [Rivastigmine],0.555
3,Cl.Cn1c(CCCC(=O)O)nc2cc(N(CCCl)CCCl)ccc21 [Bendamustine hydrochloride],0.752
4,CN[C@@H]1C[C@H]2O[C@@](C)([C@@H]1OC)n1c3ccccc3c3c4c(c5c6ccccc6n2c5c31)C(=O)NC4 [Staurosporine],0
5,COc1cc2c(cc1OC)[C@@H]1CC(=O)[C@@H](CC(C)C)CN1CC2.COc1cc2c(cc1OC)[C@H]1CC(=O)[C@H](CC(C)C)CN1CC2 [Tetrabenazine],1.1
6,CCC1(c2ccc(N)cc2)CCC(=O)NC1=O (configuration not stated) [Aminoglutethimide],1.11
7,Cc1cccc([C@H](C)c2cnc[nH]2)c1C.Cl [Dexmedetomidine HCl],1.39
8,NCC(CC(=O)O)c1ccc(Cl)cc1 (configuration not stated) [Baclofen],0.877
9,COc1ccc(C(CN(C)C)C2(O)CCCCC2)cc1.Cl (configuration not stated) [Venlafaxine hydrochloride],0.737
10,CN(C)C(=O)Oc1ccc[n+](C)c1.[Br-] [Mestinon],1.67
11,CC(C)c1cccc(C(C)C)c1O [Propofol],0.675
12,CC[C@@H](C(N)=O)N1CCCC1=O [Levetiracetam],1.07
13,NCC1(CC(=O)O)CCCCC1 [Gabapentin],1.26
14,CCOC(=O)c1cncn1[C@H](C)c1ccccc1 [Etomidate],1.01
15,O=C(O)CCCc1ccc(N(CCCl)CCCl)cc1 [Chloroambucil],1.06
16,CC(C)C[C@H]1C(=O)N2CCC[C@H]2[C@]2(O)O[C@](NC(=O)[C@@H]3C[C@@H]4c5cccc6[nH]cc(c56)C[C@H]4N(C)C3)(C(C)C)C(=O)N12.CC(C)[C@@]1(NC(=O)[C@@H]2C[C@@H]3c4cccc5[nH]cc(c45)C[C@H]3N(C)C2)O[C@@]2(O)[C@@H]3CCCN3C(=O)[C@H](Cc3ccccc3)N2C1=O.CC(C)[C@H]1C(=O)N2CCC[C@H]2[C@]2(O)O[C@](NC(=O)[C@@H]3C[C@@H]4c5cccc6[nH]cc(c56)C[C@H]4N(C)C3)(C(C)C)C(=O)N12.CCC(C)[C@H]1C(=O)N2CCC[C@H]2[C@]2(O)O[C@](NC(=O)[C@@H]3C[C@@H]4c5cccc6[nH]cc(c56)C[C@H]4N(C)C3)(C(C)C)C(=O)N12.CS(=O)(=O)O [Dihydroergotoxine mesylate],1.82
17,CCN(C)C(=O)Oc1cccc([C@H](C)N(C)C)c1.O=C(O)[C@H](O)[C@@H](O)C(=O)O [Rivastigmine tartrate],0.566
